Reference: PubChem BioAssay (NCI)
About 79,000 compounds went through this panel and 15% of them were active in at least one assay; those are over-represented in the sample as a whole. Activity calls are given as the source filed them. No stated cut-off is given here; in the data, active means growth inhibition above about 70%; inactive means the rest.

Experiments:
[1] = NCI Yeast Anticancer Drug Screen. Data for the rad52 strain (AID 147);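 further: 0% = growth of vehicle-treated control cultures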; details: S. cerevisiae rad52 mutant growth inhibition, hits give high values
In short: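 Here a repair-compromised yeast strain receives each compound; its growth is then quantified and normalised to vehicle-only controls.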

[2] = NCI Yeast Anticancer Drug Screen. Data for the rad50EPP+ strain (AID 151);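 further: 0% = growth of vehicle-treated control cultures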; details: S. cerevisiae rad50 mutant strain, hits give high values
In short: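 Read-out is yeast growth inhibition relative to vehicle; cells used were the rad50EPP+ strain.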

[3] = NCI Yeast Anticancer Drug Screen. Data for the mgt1 strain (AID 153); details: S. cerevisiae mgt1 mutant growth inhibition, hits give high values
In short: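 Measured: inhibition of mgt1 yeast growth by compound, normalized to vehicle-treated cultures.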

[4] = NCI Yeast Anticancer Drug Screen. Data for the rad50 strain (AID 155);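 further: 0% = growth of vehicle-only cultures of the same strain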; details: S. cerevisiae rad50 strain growth inhibition, hits give high values
In short: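 Cells are treated with compound, grown, and their growth is then scored against vehicle-only cultures of the same repair-deficient yeast strain.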

[5] = NCI Yeast Anticancer Drug Screen. Data for the mec2-1 strain (AID 157); details: S. cerevisiae mec2-1 strain, hits give high values
In short: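 Using mec2-1 yeast: add compound, measure growth, express inhibition versus vehicle-treated cultures.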

[6] = NCI Yeast Anticancer Drug Screen. Data for the rad14 strain (AID 159);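 further: 0% = growth of vehicle-treated control cultures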; details: S. cerevisiae rad14 strain growth inhibition, hits give high values
In short: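 Readout: yeast growth inhibition, referenced to vehicle-only cultures. Strain bears a defined alteration in DNA damage repair.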

[7] = NCI Yeast Anticancer Drug Screen. Data for the CLN2oe strain (AID 163);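 further: 0% = growth of vehicle-only control cultures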; details: S. cerevisiae CLN2oe strain, hits give high values
In short: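 Whole-cell yeast growth assay. A strain engineered for altered cell-cycle control received compound, and inhibition relative to vehicle-treated cultures was recorded.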

[8] = NCI Yeast Anticancer Drug Screen. Data for the cln2 rad14 strain (AID 165);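 further: 0% = growth equal to vehicle treated cultures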; details: S. cerevisiae cln2 rad14 strain, hits give high values
In short: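 Yeast strain cln2 rad14, bearing defects in cell cycle control and DNA repair, serves as the test system; values reflect growth inhibition compared with vehicle.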

[9] = NCI Yeast Anticancer Drug Screen. Data for the bub3 strain (AID 167); details: S. cerevisiae bub3 mutant strain, hits give high values
In short: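 Part of a panel of yeast mutants defective in DNA damage repair or cell cycle regulation. Each strain is grown with compound, and inhibition is calculated relative to solvent-treated cultures.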

[10] = NCI Yeast Anticancer Drug Screen. Data for the wt2 strain (AID 169);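 further: 0% = growth of vehicle-treated yeast cultures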; details: S. cerevisiae wt2 strain growth inhibition, hits give high values
In short: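 Treated yeast vs. vehicle-treated yeast: growth inhibition determined.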

[11] = NCI Yeast Anticancer Drug Screen. Data for the mlh1 strain (AID 171);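 further: 0% = growth of vehicle-treated control cultures of the same strain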; details: S. cerevisiae mlh1 strain growth inhibition, hits give high values
In short: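 A yeast strain with a defined genetic lesion serves as the test organism. Cultures receive compound or vehicle, and growth is measured.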

[12] = NCI Yeast Anticancer Drug Screen. Data for the sgs1 strain (AID 173);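 further: 0% = growth of vehicle-only control cultures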; details: S. cerevisiae sgs1 mutant, hits give high values
In short: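 A genetically defined yeast mutant is incubated with the test compound, and its growth is compared to that of the same strain given vehicle.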

[13] = NCI Yeast Anticancer Drug Screen. Data for the mlh1 rad18 strain (AID 175); details: S. cerevisiae mlh1 rad18 strain growth inhibition, hits give high values
In short: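 Steps: expose repair-defective yeast to compound; measure growth; express inhibition against vehicle-treated controls.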

[14] = NCI Yeast Anticancer Drug Screen. Data for the rad18 strain (AID 177); details: S. cerevisiae rad18 mutant growth inhibition, hits give high values
In short: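 Measured value is growth inhibition of a yeast strain bearing a DNA repair alteration, referenced to vehicle-treated cells.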

[15] = NCI Yeast Anticancer Drug Screen. Data for the wt1 strain (AID 149);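 further: 0% = growth of vehicle-treated wt1 cultures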; details: S. cerevisiae wt1 strain (SPY 50644) growth inhibition, hits give high values
In short: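 The wt1 strain was treated with compounds, and growth was compared with vehicle-treated cultures to give inhibition.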

[16] = NCI Yeast Anticancer Drug Screen. Data for the sgs1 mgt1 strain (AID 161);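 further: 0% = growth of cultures given vehicle only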; details: S. cerevisiae sgs1 mgt1 strain, hits give high values
In short: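 Compounds are added to genetically altered yeast, and growth is compared with cultures given vehicle alone to give percent inhibition.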

[17] = at 5.0 µM (retest, dose inferred, filed as 0.5)
[18] = at 50.0 µM (retest, dose inferred, filed as 5.0)

Measured: growth inhibition

CCCCCCCCCCCCCCCCCCNC(=S)/N=C/c1c(O)c2ccccc2[nH]c1=O
inactive: [1]; at 1.2 µM 7% | [1]; at 3.7 µM 4% | [1]; at 11.0 µM 16% | [1]; at 33.0 µM 11% | [1]; at 100.0 µM 12% | [2]; at 1.2 µM 1% | [2]; at 3.7 µM 3% | [2]; at 11.0 µM 12% | [2]; at 33.0 µM 29% | [2]; at 100.0 µM 40% | [3]; at 1.2 µM 1% | [3]; at 3.7 µM 4% | [3]; at 11.0 µM 2% | [3]; at 33.0 µM 1% | [3]; at 100.0 µM 0% | [4]; at 1.2 µM -1% | [4]; at 3.7 µM 0% | [4]; [17] -12% | [4]; at 11.0 µM 1% | [4]; at 33.0 µM 1% | [4]; [18] 61% | [4]; at 50.0 µM 63% | [4]; at 100.0 µM -1% | [5]; at 1.2 µM 0% | [5]; at 3.7 µM 2% | [5]; [17] -5% | [5]; at 11.0 µM -3% | [5]; at 33.0 µM 2% | [5]; [18] 27% | [5]; at 50.0 µM 6.6% | [5]; at 100.0 µM -1% | [6]; at 1.2 µM 1% | [6]; at 3.7 µM 1% | [6]; at 11.0 µM 0% | [6]; at 33.0 µM 4% | [6]; at 100.0 µM 4% | [7]; at 1.2 µM -4% | [7]; at 3.7 µM -3% | [7]; at 11.0 µM 2% | [7]; at 33.0 µM -7% | [7]; at 100.0 µM 3% | [8]; [17] -7% | [8]; [18] 16% | [8]; at 50.0 µM -24% | [9]; at 1.2 µM -4% | [9]; at 3.7 µM -4% | [9]; [17] -25% | [9]; at 11.0 µM -2% | [9]; at 33.0 µM -5% | [9]; [18] 69% | [9]; at 100.0 µM 26% | [10]; at 1.2 µM -3% | [10]; at 3.7 µM -1% | [10]; at 11.0 µM -2% | [10]; at 33.0 µM 4% | [10]; at 100.0 µM 20% | [11]; at 1.2 µM 0% | [11]; at 3.7 µM -2% | [11]; at 11.0 µM -3% | [11]; at 33.0 µM -4% | [11]; at 100.0 µM -4% | [12]; at 1.2 µM 0% | [12]; at 3.7 µM 3% | [12]; at 11.0 µM 6% | [12]; at 33.0 µM 11% | [12]; at 100.0 µM 23% | [13]; [17] 9% | [13]; [18] 28% | [13]; at 50.0 µM 58.4% | [14]; at 1.2 µM 2% | [14]; at 3.7 µM 4% | [14]; at 11.0 µM 6% | [14]; at 33.0 µM 22% | [14]; at 100.0 µM 25%
active: [9]; at 50.0 µM 72.3%

COc1ccc2nc3cccc([N+](=O)[O-])c3c(NCCNCCN(C)C)c2c1
active: [4]; [18] 97% | [4]; at 50.0 µM 74.7% | [5]; [18] 97% | [5]; at 50.0 µM 73% | [16]; [17] 72% | [16]; [18] 93% | [8]; [18] 99% | [8]; at 50.0 µM 77.7% | [13]; [18] 96%
inactive: [15]; at 1.2 µM -3% | [15]; at 3.7 µM -2% | [15]; at 11.0 µM -2% | [15]; at 33.0 µM -1% | [15]; at 100.0 µM 3% | [2]; at 1.2 µM -4% | [2]; at 3.7 µM 0% | [2]; at 11.0 µM 0% | [2]; at 33.0 µM -4% | [2]; at 100.0 µM 3% | [3]; at 1.2 µM 0% | [3]; at 3.7 µM -3% | [3]; at 11.0 µM 20% | [3]; at 33.0 µM -3% | [3]; at 100.0 µM 5% | [4]; at 1.2 µM -4% | [4]; at 3.7 µM -5% | [4]; [17] 29% | [4]; at 11.0 µM -12% | [4]; at 33.0 µM -4% | [4]; at 100.0 µM 1% | [5]; at 1.2 µM 2% | [5]; at 3.7 µM -1% | [5]; [17] 5% | [5]; at 11.0 µM 2% | [5]; at 33.0 µM -1% | [5]; at 100.0 µM 8% | [6]; at 1.2 µM -2% | [6]; at 3.7 µM -2% | [6]; at 11.0 µM 0% | [6]; at 33.0 µM 1% | [6]; at 100.0 µM 4% | [16]; at 50.0 µM 68.2% | [7]; at 1.2 µM -1% | [7]; at 3.7 µM -2% | [7]; at 11.0 µM -11% | [7]; at 33.0 µM 3% | [7]; at 100.0 µM 12% | [8]; [17] 32% | [9]; at 1.2 µM -5% | [9]; at 3.7 µM 4% | [9]; [17] -33% | [9]; at 11.0 µM 3% | [9]; at 33.0 µM -5% | [9]; [18] 50% | [9]; at 50.0 µM -5.3% | [9]; at 100.0 µM -5% | [10]; at 1.2 µM -2% | [10]; at 3.7 µM -4% | [10]; at 11.0 µM -3% | [10]; at 33.0 µM -3% | [10]; at 100.0 µM 1% | [11]; at 1.2 µM -4% | [11]; at 3.7 µM -4% | [11]; at 11.0 µM -1% | [11]; at 33.0 µM -3% | [11]; at 100.0 µM 3% | [12]; at 1.2 µM -1% | [12]; at 3.7 µM -1% | [12]; at 11.0 µM 0% | [12]; at 33.0 µM -1% | [12]; at 100.0 µM 2% | [13]; [17] 55% | [13]; at 50.0 µM 66.5% | [14]; at 1.2 µM -5% | [14]; at 3.7 µM -3% | [14]; at 11.0 µM -4% | [14]; at 33.0 µM 3% | [14]; at 100.0 µM 6%
